From PubChem BioAssay AID1851 (National Center for Advancing Translational Sciences (NCATS), 2009)
Several values for one entry are separate records, joined by “and”; a condition that tells them apart may be missing. Equal entries are not always repeated. The whole screen tested about 16,000 compounds, of which about 5,800 (36%) were called active. Inconclusive results (about 23%) are left out. The call rests on the fitted dose curve; in most records, active means well fitted curve in the direction sought with a large enough effect; inconclusive means small, poorly fitted or top-dose-only effect, or effect the other way; inactive means no such curve, though single readings can be large or run the other way. This is one part of the list.

The molecules below were run against Cytochrome P450 2C19 (Homo sapiens) (UniProt P33261) (assay: Cytochrome panel assay with activity outcomes). Conditions: recombinant CYP, pro-luciferin dealkylation, luminescence, p450-cyp2c19; series mostly up to 57.1 µM.
On the % scale 0 is the no-effect control and ±100 the full control effect.

Chain of Cytochrome P450 2C19 (Homo sapiens) (P33261 whole entry, looked up): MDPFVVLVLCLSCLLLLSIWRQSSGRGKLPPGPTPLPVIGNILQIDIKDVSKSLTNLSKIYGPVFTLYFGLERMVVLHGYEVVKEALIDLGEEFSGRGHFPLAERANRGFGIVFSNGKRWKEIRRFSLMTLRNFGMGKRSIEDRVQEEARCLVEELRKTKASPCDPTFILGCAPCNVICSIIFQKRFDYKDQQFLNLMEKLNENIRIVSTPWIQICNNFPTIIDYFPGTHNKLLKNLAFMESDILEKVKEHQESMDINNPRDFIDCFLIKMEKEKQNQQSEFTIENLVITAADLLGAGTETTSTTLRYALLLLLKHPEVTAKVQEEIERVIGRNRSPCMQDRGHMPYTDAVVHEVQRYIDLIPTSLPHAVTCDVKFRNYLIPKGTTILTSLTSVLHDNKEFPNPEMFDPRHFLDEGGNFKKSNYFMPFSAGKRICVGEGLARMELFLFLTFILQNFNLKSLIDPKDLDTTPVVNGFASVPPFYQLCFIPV

AC50, inactive:
O=C1C(O)=C(O)C(=O)C(O)=C1O
CN1CC[C@@]2(CCN3CCc4c(oc5ccccc45)[C@@H]3C2)N(C)C1=O
O=C(Cc1ccccc1)NC1CCN(S(=O)(=O)c2ccc(C(=O)O)cc2)CC1
Cc1ccc(C(=O)O/N=C/c2c(Cl)n(C)c3ccccc23)cc1
COc1ccc(-c2nc3cnc(N4CCNCC4)nc3n(C)c2=O)cc1
Cc1cccc(-n2ncc3c(Nc4c(C)n(C)n(-c5ccccc5)c4=O)ncnc32)c1
COc1ccc(C2C(C(=O)N3CCOCC3)CCC(=O)N2c2ccc(OC)cc2)cc1 (configuration not stated)
COc1ccccc1C(=O)Nc1cc2c(ccc3ccccc32)oc1=O
O=C(Nc1ccc([N+](=O)[O-])cc1Cl)c1cc(Cl)ccc1O
N#CCCn1c(=O)cnc2cnc(N3CCNCC3)nc21
C=CCOc1ccc(CNC(C)(C)CO)cc1OCC
COc1ccc(NC(=O)N2CC[C@@]3(CCCN(C(=O)c4cccn4C)C3)C2)cc1
CCN1CCN(CCCNC(=O)C(NC(=O)C2CCC(C)CC2)C(C)C)CC1 (configuration not stated)
CCOc1cc(C#N)c(NC(=O)c2cccnc2)cc1OCC
COc1ccc2c(c1)CCC1[C@@H]2CCC2(C)[C@@H](NCCCCCCN3C(=O)C=CC3=O)CC[C@@H]12 (some centres not stated)
COc1ccc(NS(=O)(=O)c2ccc(I)cc2)cc1N1CCN(C)CC1
Cc1ccc(C(=O)c2cn(-c3ccc(F)c(Cl)c3)nn2)cc1
Cc1c(O)c(=O)n(-c2ccccc2)n1C
FC(F)(F)c1ccccc1-n1ccnc1
COC(=O)CCC(=O)NNC(=O)c1ccc(Br)cc1
O=C(CSc1nncn1-c1ccccc1)Nc1ccc(N2CCOCC2)cc1
Cc1ccc(C(=O)N/N=C/c2sc(=O)n(Cc3cccc(C(=O)O)c3)c2Cl)cc1
CCNc1ncc2nc(-c3ccc(F)cc3)c(=O)n(-c3ccccc3)c2n1
CCNc1ncc2nc(-c3cc(F)cc(F)c3)c(=O)n(CCOC)c2n1
CC(=O)N1CCC(=O)N(C(C)C)c2ccccc21
O=C(O)c1ccc2c(c1)C(=O)N(C(Cc1ccc(O)cc1)C(=O)O)C2=O (configuration not stated)
COc1ccc(N2CCN(c3nc(Nc4ccc(F)cc4)nc(OC)n3)CC2)cc1
COc1ccccc1-c1nc(NC2CC2)c2ccccc2n1
CC[N+](CC)(CC)CCOc1cccc(OCC[N+](CC)(CC)CC)c1OCC[N+](CC)(CC)CC
O=C(c1ccncc1)N1CCC2(CC1)CN(Cc1cc(C(F)(F)F)cc(C(F)(F)F)c1)C2
CC(=O)N1CCC2(CC1)CCN(c1ccccn1)CC2
C[C@@]12CCC(=O)C=C1CC[C@@H]1[C@@H]2[C@H](O)C[C@]2(C)[C@@H]1CC[C@]2(O)C(=O)CO
CCCc1nnc(SCC(=O)N2CCCCC2)n1CCCOC
COc1ccc(-c2c(C)oc3c(CN4CCN(CCO)CC4)c(O)ccc3c2=O)cc1OC
O=C(NNC(=O)C1CCN(S(=O)(=O)c2ccc(Cl)cc2)CC1)c1ccc(Cl)cc1
Cc1noc(C)c1-c1cncnc1NC1CC1
C=C[C@H](N)CCC(=O)O
COc1cccc(-c2nccc(NCc3cnc(C)cn3)n2)c1

AC50, active:
O=C(CCCn1c(=S)[nH]c2cc3c(cc2c1=O)OCO3)N1CCN(c2ccccc2)CC1 10 µM
O=C(CSCc1c(F)cccc1Cl)NCC1CCCO1 (configuration not stated) 11.2 µM
CC1(C)[C@@H]2CC[C@@]1(CS(=O)(=O)Nc1ccccc1)C(=O)C2 2 µM
Cc1cccc(OCCCCCn2ccnc2)c1 0.0398 µM
CCCCCCC(C)n1cc(C(C)=O)c(=O)[nH]c1=O (configuration not stated) 15.8 µM
CC(C)Oc1ccc(C2CC(=O)NC3=C2C(=O)CCC3)cc1 (configuration not stated) 22.4 µM
CN(C)c1ccc(-c2nc(N3CCNCC3)c3ccccc3n2)cc1 15.8 µM
c1ccc2c(-n3ccnc3)nc(-c3ccoc3)nc2c1 20 µM
O=[N+]([O-])c1ccc(Cl)c(/C=N/N2CCN(Cc3ccccc3Cl)CC2)c1 3.98 µM
O=C(/C=C\c1ccc2c(c1)OCO2)c1ccc(F)cc1 1 µM
Cc1ccc(S(=O)(=O)Nc2ccc(=O)n(Cc3ccc(Cl)c(Cl)c3)c2)cc1 0.158 µM
Cc1c(Cl)c([N+](=O)[O-])nn1Cc1ccc(C(=O)N/N=C\c2cccc(Br)c2)o1 1.12 µM
COc1ccc(/C=N/NC(=O)c2ccn[nH]2)cc1COc1ccc(Cl)cc1 2 µM
CN(C)c1ccc(-c2ccc3ncnc(-n4ccnc4)c3c2)cc1 10 µM
COc1cccc(-c2cncnc2NCc2ccccc2)c1 1.58 µM
O=C(CSc1nnc2c(n1)[nH]c1ccc(F)cc12)OCc1ccccc1 0.398 µM
c1ccc(CNc2ncnc3ccc(-c4ccc5c(c4)OCO5)cc23)cc1 3.16 µM
Clc1ccc(-c2noc(CN3CCCCC3)n2)cc1 1.58 µM
COc1cc2c(cc1OC)CN(C(=S)Nc1ccccc1)CC2 2.51 µM
COc1cc(N)c(Cl)cc1C(=O)CCC1CCN(CCNS(C)(=O)=O)CC1 10 µM
O=C(NCc1cccnc1)C1COc2ccccc2O1 (configuration not stated) 8.91 µM
c1ccc(CSCCc2ccncc2)cc1 0.1 µM
Cc1c2cccc(Sc3ccccc3)c2c2c3c(cccc13)[S+](c1ccccc1)C2 (configuration not stated) 0.0631 µM
COCCOC(=O)C1=C(C)NC(=O)N(C(C)=O)C1c1ccc(Cl)cc1 (configuration not stated) 3.55 µM
Nc1nc(-c2ccccc2)cc(-c2ccccc2O)n1 10 µM
COc1ccc2c(c1)nc(SCC(=O)c1ccc(Br)s1)n2C 0.398 µM
CCN(CC)C(=O)c1cc2cc([N+](=O)[O-])ccc2s1 15.8 µM
CCCC(=O)N=C1SC2CS(=O)(=O)CC2N1c1ccc(CC)cc1 (configuration not stated) 7.08 µM
CCOc1cc(-c2noc(N)c2C#N)cc(OCC)c1OCC 15.8 µM
COc1ccc2c(c1)c(=O)oc1c(C)c(OCC(=O)N3CCc4ccccc4C3)ccc12 0.398 µM
CC(C)OC(=O)C(C#N)c1nc2ccccc2nc1N1CCN(Cc2ccccc2)CC1 (configuration not stated) 0.00562 µM
COc1ccc(OCc2nnc(SCC(=O)N3c4ccccc4Sc4ccc(Cl)cc43)o2)cc1 6.31 µM
COc1ccc(C(=O)N2CCC[C@@]3(CCN(c4cccc(-c5ccccc5)c4)C3)C2)cc1 7.94 µM
CCOC(=O)C(/C(N)=N/C(=O)Nc1ccccc1)=C(\C)O 17.8 µM
C[C@@H](C(=O)NCCc1c[nH]c2ccccc12)[C@H]1C[C@]1(C)[C@H](NC(=O)OCc1ccccc1)c1ccccc1 2.51 µM
COc1ccc(C(=O)NCC(=O)OCc2cccc(Br)c2)cc1 3.55 µM
O=C(NCc1ccccn1)c1cc(-c2ccccc2Cl)on1 14.1 µM
CCOC(=O)c1ccc2nc(C)c(CCC(C)=O)c(Cl)c2c1 5.62 µM
Cc1nc2c3cnn(-c4ccc(C)c(C)c4)c3ncn2n1 10 µM
Clc1ccc(-n2nnnc2CN2CCOCC2)cc1 11.2 µM
Cc1ccc(C(=O)C(OC(=O)COc2ccccc2C)c2ccccc2)cc1 (configuration not stated) 7.08 µM
COc1cccc(Nc2nc(-c3ccc(O)cc3)cs2)c1 2.51 µM
O=C1c2ccccc2C(=O)N1CCSC(=S)N1CCOCC1 1.58 µM

activity, negative = inhibition, inactive:
Cn1c(=O)c2[nH]c([C@@H]3CC(=O)C[C@H](c4nc5c([nH]4)c(=O)n(C)c(=O)n5C)N3)nc2n(C)c1=O 1.66% [at 11.4 µM]
COCn1c2ccccc2c2nnc(C(C)=O)nc21 5.57% [at 11.4 µM] and -2.14% [at 11.4 µM]
Clc1ccccc1C(Nc1cnccn1)Nc1cnccn1 12% [at 11.4 µM]
CN(C)Cc1c[nH]c2nc[nH]c(=O)c12 42.6% [at 11.4 µM]
CSc1nc(C)cc(Nc2ccc(O)c(CN3CCOCC3)c2)n1 52.5% [at 11.4 µM]
NC(=O)c1nnn(Cc2cc(Cl)c(C(=O)c3ccc(Cl)cc3)c(Cl)c2)c1N -30.1% [at 11.4 µM]
CC(C)N(Cc1ccccc1)S(=O)(=O)c1n[nH]c(C(C)(C)C)n1 -40.1% [at 11.4 µM]
CC(C)(C)OC(=O)[C@H]([C@@H]1N[C@@H](C(=O)O)C(C)(C)S1)N1C(=O)c2ccccc2C1=O 36.7% [at 11.4 µM]
CO[C@H]1COC(=O)C/C=C\[C@@H](C)COC(=O)[C@H]2CCCN2C(=O)C/C=C\[C@H]1C -21.9% [at 11.4 µM]
O=C(O)c1cscc1Cc1cccs1 -1.48% [at 11.4 µM]
CC(=O)OC[C@H]1O[C@@H](O/N=C(\C)CCN2CCCc3nc(C)c(C)cc32)[C@H](OC(C)=O)[C@@H](OC(C)=O)[C@H]1OC(C)=O -24.1% [at 11.4 µM]
